Measured values taken from PubChem BioAssay (EPA / NIEHS).
Records with an inconclusive call do not appear. Active and inactive are the calls of the source. The calls were made as follows: active = hit-call score of the fitted dose curve at least 0.9, where 1 is the maximum; inconclusive = response in the unintended direction; inactive = score below 0.9.

Assays:
[1] = TOX21_p53_BLA_p2_viability: Viability Assessment in the Tox21 HCT-116 p53 Agonism Beta-lactamase Assay, Phase 2 (AID 2283591);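 also: compound exposure lasted 16 h at 37 °C; actives lower the ATP signal meaning cytotoxicity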
In short: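 HCT116 p53-bla cells, 4000/well, dosed after 5 h plating (217-fold dilution of DMSO stocks) and incubated 16 h at 37C. Viability taken as cellular ATP by CellTiter-Glo luminescence after 30 min RT; signal loss marks cytotoxicity.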

[2] = biological target: Cellular tumor antigen p53 (Homo sapiens) (UniProt P04637); test: TOX21_p53_BLA_p2_ratio: Tox21 HCT-116 p53 Agonism Beta-lactamase Assay, Ratio, Phase 2 (AID 2283592)
In short: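 Read-out is the blue/green (460/530 nm, 405 nm excitation) ratio after 2 h CCF4-AM loading, fitted as gain versus DMSO. Compounds, pinned at 217-fold dilution from DMSO stocks, stayed 16 h on HCT-116 beta-lactamase reporter cells seeded 5 h earlier.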

[3] = biological target: Cellular tumor antigen p53 (Homo sapiens) (UniProt P04637); test: TOX21_p53_BLA_p3_ratio: Tox21 HCT-116 p53 Agonism Beta-lactamase Assay, Ratio, Phase 3 (AID 2283596)
In short: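 Cells were seeded at 4000/well, rested 5 h at 37C, then dosed with DMSO compound solutions (217-fold dilution) for 16 h. CCF4-AM substrate was loaded for 2 h at room temperature, and the 460/530 nm emission ratio was fitted for gain of signal versus DMSO.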

[4] = biological target: Cellular tumor antigen p53 (Homo sapiens) (UniProt P04637); test: TOX21_p53_BLA_p5_ratio: Tox21 HCT-116 p53 Agonism Beta-lactamase Assay, Ratio, Phase 5 (AID 2283599)
In short: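 HCT-116 p53-bla cells (4000/well) plated 5 h, dosed with compound (217-fold DMSO dilution) for 16 h at 37 C; CCF4-AM substrate 2 h at room temperature. Activity is the 460/530 nm emission ratio (405 nm excitation), fitted in gain-of-signal direction versus DMSO.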

[5] = biological target: Cellular tumor antigen p53 (Homo sapiens) (UniProt P04637); test: TOX21_p53_BLA_p4_ratio: Tox21 HCT-116 p53 Agonism Beta-lactamase Assay, Ratio, Phase 4 (AID 2283601)
In short: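 HCT-116 p53 beta-lactamase reporter cells (4000/well) preincubated 5 h, then compound (217-fold dilution of DMSO stock) for 16 h at 37C. CCF4-AM substrate added 2 h at room temperature; 460/530 nm emission ratio fitted upward versus DMSO.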

[6] = TOX21_p53_BLA_p5_viability: Viability Assessment in the Tox21 HCT-116 p53 Agonism Beta-lactamase Assay, Phase 5 (AID 2283600)
In short: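 Viability came from CellTiter-Glo ATP luminescence, read after 30 min at room temperature. Before this, HCT-116 p53-bla cells (4000/well) had 16 hours of compound exposure at 37C, with DMSO stocks diluted 217-fold on transfer.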

[7] = TOX21_p53_BLA_p4_viability: Viability Assessment in the Tox21 HCT-116 p53 Agonism Beta-lactamase Assay, Phase 4 (AID 2283597);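 also: hits lower the luminescence signal meaning cytotoxicity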
In short: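 Cytotoxicity as reduced cellular ATP (CellTiter-Glo luminescence, 30 min room temperature), measured in the same wells following the CCF4 FRET p53 reading. Human HCT-116 cells received compounds in DMSO (217-fold dilution) for 16 h.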

Measured: AC50

Sequence of Cellular tumor antigen p53 (Homo sapiens) (P04637 whole entry, looked up): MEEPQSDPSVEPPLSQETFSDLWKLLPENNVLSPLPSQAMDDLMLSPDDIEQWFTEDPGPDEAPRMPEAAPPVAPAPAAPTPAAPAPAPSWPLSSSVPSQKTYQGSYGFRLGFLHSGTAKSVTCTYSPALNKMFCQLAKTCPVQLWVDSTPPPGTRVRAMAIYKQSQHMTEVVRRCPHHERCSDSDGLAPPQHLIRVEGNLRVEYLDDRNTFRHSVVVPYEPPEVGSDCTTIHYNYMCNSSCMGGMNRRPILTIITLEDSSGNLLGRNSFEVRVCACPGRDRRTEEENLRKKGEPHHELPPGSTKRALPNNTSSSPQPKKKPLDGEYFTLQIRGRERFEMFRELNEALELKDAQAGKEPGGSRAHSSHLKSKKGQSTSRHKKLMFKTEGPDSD

ON=C1CCCC1
not listed: [6] | [7]
inactive: all other assays above

N[C@@H](C(=O)N[C@@H]1C(=O)N2C(C(=O)O)=C(Cl)CS[C@H]12)c1ccccc1
not listed: [4] | [7]
inactive: all other assays above

C[N+](C)(CCCCCC[N+](C)(C)C1c2ccccc2-c2ccccc21)C1c2ccccc2-c2ccccc21
inactive: [1] | [2] | [7]

CCCCCOC(=O)Nc1nc(=O)n([C@@H]2O[C@H](C)[C@@H](O)[C@H]2O)cc1F
not listed: [3]
inactive: all other assays above

Cc1ccc(N=Nc2c(O)c(C(=O)O)cc3ccccc23)c(S(=O)(=O)O)c1
not listed: [3] | [6]
inactive: all other assays above

Cc1cc(C(C)(C)C)c(O)c(C)c1CC1=NCCN1
not listed: [3]
inactive: all other assays above

CCCC(C)C(=O)O (stereo unspecified)
not listed: [3] | [5]
inactive: all other assays above

O=C1NC(=O)[C@@]2(CCOc3ccc(F)cc32)N1
not listed: [3]
inactive: all other assays above

CN1CCN(CCCN2c3ccccc3Sc3ccc(S(=O)(=O)N(C)C)cc32)CC1
not listed: [3]
inactive: all other assays above

Nc1ncnc(Nc2ccc(Cl)cc2)n1
not listed: [3]
inactive: all other assays above

O=C(O)c1cccc(O)c1
not listed: [3] | [6]
inactive: all other assays above

C[C@@H]1O[C@@H](O[C@@H]2[C@@H](O)[C@H](OCCc3ccc(O)c(O)c3)O[C@H](CO[C@@H]3O[C@H](CO)[C@@H](O)[C@H](O)[C@H]3O)[C@H]2OC(=O)/C=C/c2ccc(O)c(O)c2)[C@H](O)[C@H](O)[C@H]1O
inactive: [1] | [2] | [7] | [6]

CC(=O)N/N=C/c1ccc([N+](=O)[O-])o1
active: [2] 42.3 µM | [7] 40.9 µM | [4] 34.9 µM | [5] 41.3 µM
inactive: [1] | [6]

CCC(=O)Nc1cccc(N)c1
inactive: [1] | [2] | [7] | [6]

C=CC(=O)OCCCCCCCC
inactive: [1] | [2] | [7] | [6]

CC(=O)c1cc(C)oc1C
not listed: [3]
inactive: all other assays above

CCN1CCC[C@H]1CNC(=O)c1c(O)c(Cl)cc(Cl)c1OC
not listed: [3] | [5]
inactive: all other assays above

CO/N=C(/C(=O)N[C@@H]1C(=O)N2C(C(=O)OCOC(=O)C(C)(C)C)=C(C)CS[C@H]12)c1csc(N)n1
inactive: [1] | [2] | [7] | [6]

CC(COc1ccc(C(C)(C)C)cc1)OS(=O)OCCCl (stereo unspecified)
not listed: [3]
inactive: all other assays above

C=C1c2c(Cl)ccc(O)c2C(O)=C2C(=O)[C@]3(O)C(O)=C(C(N)=O)C(=O)[C@@H](N(C)C)[C@@H]3[C@@H](O)[C@H]12
inactive: [1] | [2] | [7] | [6]

CCCC(C)CC (stereo unspecified)
inactive: [1] | [2] | [7] | [6]

NS(=O)(=O)c1cc2c(cc1Cl)NC(C1CC3C=CC1C3)NS2(=O)=O (stereo unspecified)
not listed: [3]
inactive: all other assays above

c1ccc(CCNc2nc(-c3ccccc3)cs2)cc1
not listed: [3] | [5]
inactive: all other assays above

O=C(O)c1ccc2cc(O)ccc2c1
not listed: [3] | [6]
inactive: all other assays above

O=C=Nc1ccc(Cl)c(Cl)c1
not listed: [3]
inactive: all other assays above

CCCCCCCC/C=C\CCCCCCCCN
not listed: [3] | [6]
inactive: all other assays above

CN1CCCN=C1COC(=O)C(O)(c1ccccc1)C1CCCCC1 (stereo unspecified)
not listed: [3] | [6]
inactive: all other assays above

COc1nc(N)nc2nc[nH]c12
inactive: [1] | [2] | [7] | [6]

O=C1N(c2ccccc2)c2ccccc2C1(Cc1ccncc1)Cc1ccncc1
not listed: [3] | [6]
inactive: all other assays above
